Test [1] has as its target Arylsulfatase A (Homo sapiens) (UniProt P15289). Kind of test: qHTS screen for enhancers of Arylsulfatase A (ASA1): LOPAC Validation Assay (AID 720538). The gist of the method: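 Cell-based enhancement test: residual ASA activity in SV40-transformed I179S patient fibroblasts is measured by pNCS turnover (0.5mM final, 14h, room temperature) following 48h compound incubation; higher fluorescence indicates activation.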
In general terms: Quantitative high-throughput screening tests each substance at several concentrations.

A short description of test [2]: qHTS for compounds that reverse cellular toxicity of Amyloid beta (A-beta) peptide in yeast: LOPAC Validation Assay (AID 720559).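 Note: plate controls were DMSO for no effect and equimolar ferric chloride plus clioquinol rescue for full effect.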 The gist of the method:
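Here, A-beta-toxic yeast grow with test compounds at 30 C for 48 hr before optical density at 600 nm is recorded; data are normalized against DMSO and the FeCl3-clioquinol control.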

The nature of test [3]: qHTS for Activators of Parkin Expression: LOPAC Validation Assay (NLuc Reporter) (AID 720572;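 note: 0% = DMSO and 100% = positive control compound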). Summed up:
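Neuronal cells with a Parkin promoter-driven FLuc/NLuc coincidence reporter were treated 24 h at 37 C in 7-point dose response (LOPAC). NLuc luminescence read after FLuc; signals normalized to DMSO and positive control (100%).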

Test [4] can be described thus: qHTS for Activators of Parkin Expression: LOPAC Validation Assay (FLuc Reporter) (AID 720573;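 note: 0% = DMSO and 100% = positive control compounds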). Summed up:
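Readout is FLuc luminescence from neuronal reporter cells (Parkin promoter, FLuc plus NLuc) after 24 h compound exposure in dose response. Values normalized to neutral DMSO and positive-control compounds.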

Test [5] concerns the target Tumor necrosis factor (Homo sapiens) (UniProt P01375). Kind of test: qHTS assay to identify small molecules that stimulate Tumor Necrosis Factor-alpha (TNF-alpha) secretion (AID 651757; active = well fitted curve in the direction sought with a large enough effect in the signal ratio; the % refers to the signal ratio; note: 0% is about no effect). The gist of the method: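 THP-1 cells were exposed to compounds for 17 hrs at 37 C, after which secreted TNF-alpha was measured by homogeneous HTRF (TR-FRET) using cryptate- and XL665-labeled anti-TNF-alpha antibodies, read after 3 hr at room temperature.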

Test [6] can be described thus: qHTS assay to identify small molecules that stimulate interleukin-8 (IL-8) secretion (AID 651758; active = well fitted activation curve with a large enough effect in the signal ratio; the % refers to the signal ratio; note: potency is the fitted concentration of half-maximal effect; for activation: 0% is about no effect). The gist of the method: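 THP-1 cells (2000/well) exposed to compound 16 h at 37 C; secreted IL-8 then detected by HTRF with cryptate- and XL665-labelled anti-IL-8 antibody pair after 1-3 h at room temperature.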
A short description of test [7]: qHTS assay for environmental chemicals that activate the Aryl hydrocarbon Receptor (AhR) signaling pathway (AID 651777). For activation: % of control where 0% means no effect. Note: nearly all actives have a fitted effect of over 15% in size. Note: potency is the fitted concentration of half-maximal effect. The settings on record: 1A2-DRE human hepatoma cells, luciferase, 24 h; activation: active compounds read high. The gist of the method:
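1A2-DRE human hepatoma reporter line; 1,200 cells/well; cmpd or DMSO 24 h, 37 C/5% CO2; One-Glo 30 min RT; luciferase lum.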

The target of test [8] is Nuclear receptor ROR-gamma (Homo sapiens) (UniProt P51449). The test is described as follows: qHTS assay for small molecule antagonists of the retinoid-related orphan receptor gamma (ROR-gamma) signaling pathway (AID 651802). Note: nearly all actives have a fitted effect of over 60% in size. Note: potency is the fitted concentration of half-maximal effect. Summed up:
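CHO cells carrying TET-inducible ROR-gamma and an ROR response element–luciferase reporter were exposed to compound, then induced with doxycycline. After 16hr at 37C, luminescence was read; lower signal indicates antagonism.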

Test [9] concerns the target Tyrosine-protein kinase Yes (Homo sapiens) (UniProt P07947). The test is described as follows: qHTS for small molecule inhibitors of Yes1 kinase: Primary Screen (AID 686947).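 Note: plate controls were DMSO with enzyme for no effect and no-enzyme DMSO wells for full effect; nearly all actives have a fitted effect of over 60% in size.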 From the text: The Src family of non-receptor protein tyrosine kinases contains nine members, including Yes1, Src, Fyn, Lyn, and […]. These kinases have important roles in a variety of cellular functions, such as cell proliferation, survival, and differentiation. Src, the most well characterized member of this family, has been previously identified as a proto-oncogene. […] In melanoma, it has been shown that Yes1, and not other family members, such as Src, is functionally involved in the malignant phenotype. Additionally, a recent study examining the downregulation of Yes1 by shRNA found significant effects on cell survival/growth for basal-like and Her2-positive breast cancers. […]
Two micoliter of Yes1 enzyme (columns 1-2, 5-48; Millipore, Billerica, MA) are dispensed into Greiner, white solid-bottom 1536-well assay plates; columns 3 and 4 receive buffer without Yes1 as a control for maximum inhibition. […] The production of ADP is then quantified by the ADP-Glo Kit (Promega, Madison, WI). First, 2 uL of the first kit reagent is added, and the reaction is incubated for 45 minutes; then, 4 uL of the second kit reagent are added and the reaction is incubated for 30 minutes at which time the luminescence is read on a Viewlux plate reader (Perkin-Elmer, Waltham, MA). […]

Test [10] in a line: qHTS for small molecule inhibitors of Yes1 kinase: Counter Assay (AID 686950).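 Note: no kinase present so only ADP-Glo detection of a fixed ADP amount is tested; luminescence from ADP-Glo reporting ADP in a fixed ATP and ADP mixture; series mostly up to about 77 µM; 0% = DMSO wells with ATP plus ADP and -100% = ATP-only wells without ADP.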 Summed up: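 Enzyme-free detection counter-screen: compounds preincubated 20 min in buffer, then 0.08 mM ATP plus 0.02 mM ADP added for 60 min at room temperature; ADP-Glo luminescence. Buffer 50 mM Tris pH 7.5, 10 mM MgCl2, 150 mM NaCl; normalized to ATP+ADP and ATP-only controls.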

Values joined by “and” are separate entries in the source; they are usually repeats but may differ in a detail not shown here. Equal entries are not always repeated. Values without a mark were called inactive. Results filed as inconclusive are left out. Active and inactive are the calls of the source. Unless noted, calls come from the whole dose curve; as a rule, active = well fitted curve in the direction sought with a large enough effect; inconclusive = small, poorly fitted or top-dose-only effect, or another doubt; inactive = no such curve, though single readings can be large; an effect the other way counts as inactive or inconclusive.

Chain of Nuclear receptor ROR-gamma (Homo sapiens) (P51449 whole entry, looked up): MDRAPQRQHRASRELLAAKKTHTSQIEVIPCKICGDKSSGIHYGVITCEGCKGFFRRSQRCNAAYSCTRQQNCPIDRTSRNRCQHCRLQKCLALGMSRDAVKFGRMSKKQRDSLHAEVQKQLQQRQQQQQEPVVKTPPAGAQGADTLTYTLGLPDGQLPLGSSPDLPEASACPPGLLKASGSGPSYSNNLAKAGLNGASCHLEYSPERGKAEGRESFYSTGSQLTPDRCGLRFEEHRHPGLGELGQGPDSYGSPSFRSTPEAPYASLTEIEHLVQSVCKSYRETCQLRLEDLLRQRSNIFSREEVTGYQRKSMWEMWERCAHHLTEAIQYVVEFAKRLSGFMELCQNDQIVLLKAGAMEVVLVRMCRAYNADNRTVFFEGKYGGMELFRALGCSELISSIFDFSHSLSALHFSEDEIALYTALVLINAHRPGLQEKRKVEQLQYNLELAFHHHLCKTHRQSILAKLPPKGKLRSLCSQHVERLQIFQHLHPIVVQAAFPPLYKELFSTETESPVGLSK
Chain of Arylsulfatase A (Homo sapiens) (P15289 whole entry, looked up): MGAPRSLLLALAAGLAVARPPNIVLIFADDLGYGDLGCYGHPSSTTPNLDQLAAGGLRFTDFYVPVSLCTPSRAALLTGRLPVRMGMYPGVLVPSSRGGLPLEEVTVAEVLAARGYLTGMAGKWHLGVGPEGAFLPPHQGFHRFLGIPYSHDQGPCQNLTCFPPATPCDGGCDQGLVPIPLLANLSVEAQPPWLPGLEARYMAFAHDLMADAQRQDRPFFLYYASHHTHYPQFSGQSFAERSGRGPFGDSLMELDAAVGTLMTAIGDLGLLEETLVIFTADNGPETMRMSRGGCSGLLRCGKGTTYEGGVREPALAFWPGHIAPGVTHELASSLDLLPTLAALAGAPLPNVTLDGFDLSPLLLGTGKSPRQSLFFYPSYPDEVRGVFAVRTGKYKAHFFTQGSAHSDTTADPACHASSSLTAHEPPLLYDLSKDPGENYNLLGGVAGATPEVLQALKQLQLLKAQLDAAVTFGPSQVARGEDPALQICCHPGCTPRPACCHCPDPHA
Chain of Tumor necrosis factor (Homo sapiens) (P01375 whole entry, looked up): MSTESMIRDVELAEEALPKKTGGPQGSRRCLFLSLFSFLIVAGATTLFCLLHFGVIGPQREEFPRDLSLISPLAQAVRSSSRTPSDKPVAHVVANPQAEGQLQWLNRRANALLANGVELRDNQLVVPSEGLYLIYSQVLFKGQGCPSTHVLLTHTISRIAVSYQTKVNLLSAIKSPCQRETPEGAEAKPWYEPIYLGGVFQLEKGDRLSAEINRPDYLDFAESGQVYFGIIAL
Chain of Tyrosine-protein kinase Yes (Homo sapiens) (P07947 whole entry, looked up): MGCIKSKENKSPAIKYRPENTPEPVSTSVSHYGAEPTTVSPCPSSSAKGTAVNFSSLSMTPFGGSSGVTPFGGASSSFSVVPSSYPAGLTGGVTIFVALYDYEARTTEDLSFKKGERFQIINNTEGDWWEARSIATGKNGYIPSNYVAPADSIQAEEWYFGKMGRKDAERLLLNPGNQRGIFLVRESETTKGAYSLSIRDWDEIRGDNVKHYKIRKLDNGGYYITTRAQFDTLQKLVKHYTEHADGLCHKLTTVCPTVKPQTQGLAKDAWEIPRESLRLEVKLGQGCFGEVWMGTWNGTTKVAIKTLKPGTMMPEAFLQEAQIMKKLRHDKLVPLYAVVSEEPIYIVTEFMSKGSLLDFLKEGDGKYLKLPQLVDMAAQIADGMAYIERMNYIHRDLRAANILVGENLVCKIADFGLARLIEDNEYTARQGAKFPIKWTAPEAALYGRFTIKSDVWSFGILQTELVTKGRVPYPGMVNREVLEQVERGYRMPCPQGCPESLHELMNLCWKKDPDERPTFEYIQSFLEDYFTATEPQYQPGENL

As to `NS(=O)(=O)c1cc2c(cc1Cl)NC(C1CC3C=CC1C3)NS2(=O)=O` (centres undefined), the Potency entry in test [1] and in test [3] was “inactive” throughout. Moreover, the compound was called inactive in [2] and in test [4].

Take `CN(C)C/C=C(/c1ccc(Br)cc1)c1cccnc1`: the Potency entry in [1] and in test [3] was “inactive” each time. The compound was called inactive in test [2] and in test [4].

Take `O=c1[nH]c(=O)n([C@H]2C[C@H](O)[C@@H](CO)O2)cc1Br`: the outcome in test [5], in test [2] and in test [4] was inactive. For the same compound, the Potency in test [6] was 53.1 µM (active). For the same compound, the activation in test [7] was 0.877%. Also, in test [3], the Potency result is “inactive”.

Take `COCCc1ccc(OCC(O)CNC(C)C)cc1` (centres undefined): the Potency entry in test [1] is “inactive”.

On to `Cc1cccc(C)c1NC(=O)C(C)N` (centres undefined), for which the Potency entry in test [1] was “inactive”.

Take `CN1CCN(CC(=O)N2c3ccccc3C(=O)Nc3cccnc32)CC1`: in test [1], the Potency result is “inactive”.

Turning to `CN(C)C(=O)Oc1ccc[n+](C)c1`, the Potency result in test [1] is “inactive”.

For the compound `Cc1ccc(S(=O)(=O)NC(=O)NN2CCCCCC2)cc1`, the activation in test [7] was 10.4%. Also, the outcome in [2] and in test [4] was inactive. Also, the Potency entry in test [3] was “inactive”.

With `CCCCNC(=O)NS(=O)(=O)c1ccc(C)cc1`, the call in test [5], in test [2] and in [4] was inactive. The activation in [7] is 0.474% and 1.06%. Further, the Potency result in [8], in [1] and in [3] was “inactive” each time.

Regarding `Fc1ccc(C(c2ccc(F)cc2)N2CCN(C/C=C/c3ccccc3)CC2)cc1`, the Potency result in test [1] was “inactive”.

Consider `Nc1nc(N)c2nc(-c3ccccc3)c(N)nc2n1`, for which the activation in test [7] was 13.5% and 13.2%. In addition, the Potency result in test [8] and in test [3] was “inactive” in each case. Further, the compound was classed as inactive in test [2] and in test [4].

Regarding `CCN(CC)CCOCCOC(=O)C1(c2ccccc2)CCCC1`, in test [1], the Potency result is “inactive”.

Take `CCCC(C(=O)OCCN(CC)CC)(c1ccccc1)c1ccccc1`: the Potency entry in [1] and in test [3] was “inactive” throughout. In addition, the compound was classed as inactive in test [2] and in [4].

Regarding `CC1=NS(=O)(=O)c2cc(Cl)ccc2N1`, the Potency entry in [1] is “inactive”.

Consider `CN=C(NC#N)NCCSCc1nc[nH]c1C`, for which the compound was classed as inactive in test [5], in [2] and in [4]. Besides, the activation in [7] is 2.08%. Moreover, the Potency entry in test [8] and in test [3] was “inactive” throughout.

On to `COc1cc(Cc2cnc(N)nc2N)cc(OC)c1OC`, for which the result in test [5], in test [2] and in test [4] was inactive. Further, the activation in test [7] is -1.14%. In addition, the Potency entry in test [1] and in [3] was “inactive” in each case.

For `CCn1nc(C(=O)O)c(=O)c2cc3c(cc21)OCO3`, in test [1], the Potency result was “inactive”.

Regarding `CC[N+](C)(C)c1cccc(O)c1`, the Potency result in test [1] was “inactive”.

As for `Nc1ncn([C@@H]2O[C@H](CO)[C@@H](O)[C@H]2O)c(=O)n1`, the call in test [5], in test [10], in test [2] and in [4] was inactive. Besides, in test [7], the activation is 5.55% and 8.87%. Further, the Potency in [8] was 3.35 µM (active). In addition, the Potency entry in [9] was “inactive”.

As for `CC(C)(Oc1ccc(CCNC(=O)c2ccc(Cl)cc2)cc1)C(=O)O`, the activation in test [7] was -0.0115%. Also, the Potency result in [1] and in [3] was “inactive” in each case. The compound was called inactive in test [2] and in test [4].

With `C(=C\c1ccccc1)/CN1CCN(C(c2ccccc2)c2ccccc2)CC1`, the Potency entry in test [1] and in test [3] was “inactive” in each case. For the same compound, the outcome in test [2] and in test [4] was inactive.

Turning to `COc1ccc(CN(CCN(C)C)c2ccccn2)cc1`, the Potency entry in [6], in test [8], in [1] and in [3] was “inactive” each time. The activation in test [7] was 3.63%. Besides, the outcome in test [2] and in test [4] was inactive.

With `C[C@]12CCC(=O)C=C1CC[C@@H]1[C@@H]2C(=O)C[C@@]2(C)[C@H]1CC[C@]2(O)C(=O)CO`, the activation in [7] was -0.997%. The Potency result in [1] and in test [3] was “inactive” in each case. Also, the compound was classed as inactive in test [2] and in test [4].

Regarding `CC(C)NCC(O)c1cc(O)cc(O)c1` (centres undefined), the Potency result in test [1] was “inactive”.

For the compound `NC(=Nc1ccccc1)Nc1ccccc1`, the outcome in test [5] was inactive. Further, the Potency result in test [6] and in test [8] was “inactive” throughout. For the same compound, the Potency in test [7] was 12.6 µM (active).

Take `COC(=O)[C@H]1[C@H]2C[C@@H]3c4[nH]c5cc(OC)ccc5c4CCN3C[C@H]2C[C@@H](OC(=O)c2cc(OC)c(OC)c(OC)c2)[C@@H]1OC`: the outcome in [5], in test [2] and in test [4] was inactive. The activation in test [7] is 3.95% and 8.69%. For the same compound, the Potency entry in [3] was “inactive”.

On to `NC(=O)N1c2ccccc2C=Cc2ccccc21`, for which the outcome in test [5], in test [2] and in test [4] was inactive. Besides, the activation in test [7] was 0.886% and -3.46%. Moreover, the Potency result in test [8], in test [1] and in test [3] was “inactive” in each case.

Consider `O=C(O)CCCCCCCC(=O)O`, for which the activation in [7] was -0.0037%. Besides, the Potency entry in test [1] and in [3] was “inactive” each time. The outcome in test [2] and in test [4] was inactive.

In the case of `CN1CCN(C2=Nc3ccccc3Oc3ccc(Cl)cc32)CC1`, the Potency result in test [1] and in test [3] was “inactive” in each case. In addition, the compound was called inactive in [2] and in [4].

Take `CCCCOCCOCCOCc1cc2c(cc1CCC)OCO2`: in test [5], the compound was called inactive. For the same compound, the activation in [7] was 5.54% and 1.27%.

With `CCc1cccc(N(C)C(N)=Nc2cccc3ccccc23)c1`, the Potency entry in [1] and in test [3] was “inactive” in each case. The compound was classed as inactive in test [2] and in [4].

Regarding `CC(=O)Nc1nnc(S(N)(=O)=O)s1`, the activation in test [7] is -1.84%. Besides, the call in [2] and in [4] was inactive. For the same compound, the Potency entry in [3] was “inactive”.

For the compound `C[C@]12C=CC(=O)C=C1CC[C@H]1[C@@H]3C[C@@H](O)[C@](O)(C(=O)CO)[C@@]3(C)C[C@H](O)[C@@]12F`, in test [7], the activation was 0.771%. Also, the Potency entry in [1] and in test [3] was “inactive” in each case. Also, the compound was classed as inactive in test [2] and in [4].

For the origin of these results see PubChem BioAssay (NCATS).
